The record followed here is PubChem BioAssay (NCATS).

Common to all, as to experiment: qHTS profiling for inhibitors of Plasmodium falciparum proliferation (AID 504749); further: nearly all actives have a fitted effect of over 60% in size
Conditions in all cases: P. falciparum in erythrocytes, SYBR Green DNA, 72 h; series mostly up to 28.7 µM
In general terms: qHTS replaces the single test concentration by a dilution series.

The subject of one assay is CP297. In outline: (§1)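 Three-day growth assay of blood-stage parasites in erythrocytes (0.3% parasitemia, 2.5% hematocrit) at 37 C, 5% CO2, quantified by SYBR Green DNA staining after overnight detergent lysis.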
For another assay, the system named is CP305. In short, it runs like this: as §1
For another assay, the system named is CP315. In outline: as §1
The next assay relates to CP325. In outline:
as §1

The next assay has as its system CP329. In outline: as §1
The next assay has as its system DFO2036. In outline: as §1
The test system of the next assay is ECU. In outline: as §1
A further assay deals with FAB9. In short, it runs like this: as §1
For another assay, the system named is GB4. In outline: as §1
In a further assay the test system is HB3. In short, it runs like this:
as §1

The next assay deals with JCK. In outline:
as §1

The next assay relates to CP335. In outline: as §1
In the next assay the test system is DIV14. In short, it runs like this:
as §1

In the next assay the test system is DIV17. In short, it runs like this:
as §1

Another assay has as its system DIV30. In outline:
as §1

A further assay concerns Dd2. In outline: as §1
In a further assay the test system is ICS. In outline:
as §1

The test system of a further assay is N140. In short, it runs like this:
as §1

The next assay relates to P93_24. In short, it runs like this:
as §1

The next assay has as its system P94_40. In short, it runs like this: as §1

Results filed as inconclusive are left out. The source made the active and inactive calls. The call rests on the fitted dose curve; in most records, active means well fitted inhibition curve with a large enough effect; inconclusive means small, poorly fitted or top-dose-only effect; inactive means flat fitted curve, though single readings scatter.
Potency means the concentration at half of the fitted maximal effect.

As for `Clc1ccc(Nc2nnc(Cc3ccncc3)c3ccccc23)cc1`, the Potency entry with CP297, in the assay with CP305, in the assay with CP315, in the assay with CP325, with DFO2036 and in the assay with FAB9 was “inactive” in each case. The Potency result with GB4, with HB3 and with JCK was “inactive” in each case. In addition, in the assay with CP329, the compound was classed as inactive. In the assay on ECU, the Potency was 14.1 µM (active).

With `CN1CCN(CCCN2c3ccccc3Sc3ccc(C(F)(F)F)cc32)CC1`, the Potency was 5.36 µM (active) in the assay with CP335; 8.91 µM (active) in the assay with DFO2036; 8.49 µM (active) in the assay with DIV14; 7.57 µM (active) in the assay on DIV17; 16.9 µM (active) in the assay with DIV30; 12.6 µM (active) with Dd2. Also, the Potency was 7.57 µM (active) with GB4; 8.91 µM (active) in the assay on ICS; 8.91 µM (active) in the assay on N140; 2.24 µM (active) with P93_24; 12.6 µM (active) in the assay with P94_40. The Potency entry in the assay with FAB9 was “inactive”.

Take `C#Cc1cccc(Nc2ncnc3cc(OCCOC)c(OCCOC)cc23)c1`: the Potency result in the assay on CP305, in the assay on CP315, in the assay on Dd2, with FAB9 and in the assay with JCK was “inactive” in each case. The call in the assay with CP329 was inactive. The Potency was 8.49 µM (active) in the assay with DIV14, 15.1 µM (active) in the assay on DIV17, 11.2 µM (active) in the assay on ICS and 12.6 µM (active) with P94_40.

Regarding `COc1ccc2nc(S(=O)Cc3ncc(C)c(OC)c3C)[nH]c2c1` (centres undefined), the Potency result in the assay with CP297, with CP305, in the assay on CP315, in the assay on CP325, with CP335 and with DFO2036 was “inactive” in each case. The Potency result in the assay on DIV30, in the assay on Dd2, with ECU, with FAB9, in the assay with HB3 and in the assay on JCK was “inactive” throughout. Further, the Potency entry in the assay on N140, with P93_24 and with P94_40 was “inactive” throughout. Besides, the compound was classed as inactive in the assay with CP329. In addition, the Potency in the assay on ICS was 14.1 µM (active).

As for `N[C@@H]1CONC1=O`, the Potency entry in the assay with CP305, in the assay with CP315, in the assay with CP325, in the assay with CP335, in the assay with DFO2036 and in the assay on DIV14 was “inactive” each time. In addition, the Potency result in the assay on DIV17, in the assay with DIV30, in the assay with Dd2, in the assay with ECU, with FAB9 and in the assay with GB4 was “inactive” throughout. For the same compound, the Potency entry in the assay with HB3, in the assay on ICS, in the assay with JCK, in the assay with N140, with P93_24 and in the assay on P94_40 was “inactive” each time. In the assay on CP329, the compound was called inactive.

As to `C1COC(NC(C2CC2)C2CC2)=N1`, the Potency entry in the assay on CP297, in the assay on CP305, with CP315, in the assay on CP335, with DIV30 and in the assay on Dd2 was “inactive” throughout. The Potency result in the assay on FAB9, in the assay on HB3 and with JCK was “inactive” each time.

For `NC(N)=NC(=O)c1nc(Cl)c(N)nc1N`, the Potency entry in the assay on CP297 and in the assay with CP315 was “inactive” in each case. For the same compound, the result in the assay with CP329 was inactive. For the same compound, the Potency in the assay on DIV14 is 9.53 µM (active); in the assay on DIV17 it was 6.75 µM (active); in the assay with GB4 it was 15.1 µM (active); in the assay with HB3, 11.2 µM (active); in the assay on ICS it was 2.24 µM (active); in the assay with N140 it was 8.91 µM (active). For the same compound, the Potency was 7.08 µM (active) with P93_24 and 12.6 µM (active) in the assay with P94_40.

With `CCOC(=O)N1CCC(=C2c3ccc(Cl)cc3CCc3cccnc32)CC1`, the Potency is 13.5 µM (active) with CP297; 7.57 µM (active) with DIV14; 9.53 µM (active) in the assay with DIV17; 13.5 µM (active) with DIV30; 12.6 µM (active) in the assay on ECU; 12 µM (active) with GB4. For the same compound, the Potency with ICS was 2.24 µM (active); in the assay on N140, 3.98 µM (active); in the assay on P94_40, 11.2 µM (active). Besides, the Potency entry with DFO2036 and with FAB9 was “inactive” throughout.

Take `CCCc1nc2c(C)cc(-c3nc4ccccc4n3C)cc2n1Cc1ccc(-c2ccccc2C(=O)O)cc1`: the Potency entry with CP305, in the assay on CP315, in the assay with CP325 and in the assay with FAB9 was “inactive” throughout. In the assay with CP329, the result was inactive. The Potency in the assay on CP335 was 6.01 µM (active); in the assay on DIV17, 0.675 µM (active); in the assay with Dd2, 5.01 µM (active); with HB3 it was 10 µM (active); in the assay with ICS it was 0.631 µM (active); with N140, 1.41 µM (active). The Potency in the assay on P94_40 was 1.78 µM (active).

Regarding `CC(C)C[C@H](NC(=O)[C@@H](O)[C@H](N)Cc1ccccc1)C(=O)O`, the Potency in the assay with CP297 was 8.49 µM (active); in the assay with CP305 it was 6.01 µM (active); in the assay with CP315 it was 12 µM (active); in the assay on CP325 it was 6.75 µM (active); in the assay with CP335 it was 6.01 µM (active); in the assay with DFO2036, 5.62 µM (active). Also, the Potency in the assay on DIV14 is 4.78 µM (active); in the assay on DIV17, 6.75 µM (active); with DIV30, 6.01 µM (active); in the assay with Dd2, 3.16 µM (active); in the assay with ECU, 7.94 µM (active); with FAB9, 10 µM (active). The Potency with GB4 is 4.78 µM (active); in the assay on ICS it was 4.47 µM (active); with N140 it was 7.94 µM (active); in the assay with P93_24, 5.01 µM (active); with P94_40, 7.08 µM (active).

`OC(CN1CCC(Cc2ccc(F)cc2)CC1)c1ccc(Cl)cc1` (centres undefined): the Potency entry with CP315 and in the assay on CP325 was “inactive” throughout. In addition, the call in the assay on CP329 was inactive. The Potency with CP335 is 3.79 µM (active); in the assay with DIV14 it was 1.07 µM (active); with DIV17, 0.953 µM (active); with DIV30 it was 1.9 µM (active); in the assay on Dd2, 2.51 µM (active); in the assay on ECU it was 1.58 µM (active). Moreover, the Potency in the assay with GB4 is 1.2 µM (active); in the assay with HB3 it was 8.91 µM (active); in the assay with ICS, 0.355 µM (active); in the assay on JCK, 2 µM (active); in the assay on N140, 0.794 µM (active); with P93_24 it was 1.58 µM (active). In addition, in the assay on P94_40, the Potency was 1.58 µM (active).

On to `Cc1ccccc1C(OCCN(C)C)c1ccccc1` (centres undefined), for which the Potency result in the assay on CP297, in the assay with Dd2, with ECU, in the assay on FAB9 and in the assay on HB3 was “inactive” each time. In addition, the Potency in the assay on DIV14 was 6.75 µM (active); in the assay on DIV17, 7.57 µM (active); in the assay on N140, 12.6 µM (active).

Take `CCOC(=O)C1=C[C@@]2(CC)CCCN3CCc4c(n1c1ccccc41)[C@H]32`: the Potency in the assay with CP297 is 12 µM (active); with CP305, 13.5 µM (active); with CP325, 9.53 µM (active); in the assay with CP335, 12 µM (active); in the assay on DIV14, 13.5 µM (active); with DIV17, 7.57 µM (active). Further, the values for the Potency with DIV30 and in the assay on GB4 were 12 µM (active) and 7.57 µM (active), respectively.

With `Nc1nc2ccc(OC(F)(F)F)cc2s1`, the Potency result with CP297, in the assay on CP305, in the assay with CP315, in the assay on CP325, with CP335 and with DFO2036 was “inactive” each time. Besides, the Potency entry in the assay on DIV17, in the assay on DIV30, with Dd2, with ECU, in the assay on FAB9 and in the assay on GB4 was “inactive” each time. Further, the Potency result with HB3, with ICS, in the assay with JCK, in the assay with N140 and in the assay with P93_24 was “inactive” in each case. In the assay on CP329, the call was inactive.

Take `CCOC(=O)C1=C[C@]2(CC)CCCN3CCc4c(n1c1ccccc41)[C@@H]32`: the Potency with CP297 was 13.5 µM (active); with DIV14 it was 12 µM (active); in the assay on DIV17 it was 15.1 µM (active); in the assay with DIV30, 13.5 µM (active); with ICS, 8.91 µM (active); in the assay on N140 it was 12.6 µM (active). Besides, the Potency in the assay on P93_24 is 12.6 µM (active).

For `Cc1cc2c(C(C)C)c(O)c(O)c(C=O)c2c(O)c1-c1c(C)cc2c(C(C)C)c(O)c(O)c(C=O)c2c1O`, the results for the Potency in the assay on Dd2 and in the assay with ICS were 11.2 µM (active) and 5.01 µM (active), respectively. In addition, the Potency entry in the assay with FAB9 is “inactive”.
